# PubChem BioAssay (NCI)
# Compounds without any hit were thinned out: in the full panel of roughly 83,000, 20% have a hit.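 Assay: single dose, 48 h. Readout: percent growth (0 = no net growth; negative = cell death). Active: <10.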 Activity calls are given as the source filed them.
# Test system: OVCAR-3 ovarian
# Assay: NCI-60 one-dose screen, 48 h (100 = growth as untreated, 0 = no growth, -100 = all killed)
# Details: 10 µM unless noted
# Experimental: Growth inhibition of the OVCAR-3 human tumor cell line is measured as a screen for anti-cancer activity. Cells are grown in 96 well plates and exposed to the test compound for 48 hours. Compounds are tested at a single concentration, which is 10^-5 M for most compounds. The reported endpoint is percent growth (GI% or GIPRCNT), where numbers from 0 - 100% represent growth inhibition, and numbers from -100% - 0 represent cell death. For example, a value of 40 represents 60% growth inhibition. A value of 0 means no net growth occurred over the course of the experiment. A value of -40 indicates 40% of cells at the beginning of the experiment died by the end of the experiment. A value of -100 means all cells are dead at the end of the experiment.
# NCI-60 Human Tumor Cell Lines Screen was performed using the standard one-dose NCI protocol, which is described in more detail at https://dtp.cancer.gov/discovery_development/nci-60/default.htm.
# Compounds with GIPRCNT values below 10 were considered active. Activity score was based on GIPRCNT using the following formula: […]
# Score is 0 for GIPRCNT values of 100 or above, 50 for GIPRCNT values of 0, and 100 for GIPRCNT values of -100.
row,SMILES,growth
1,N#Cc1c(-c2cccc([N+](=O)[O-])c2)nc(SCC(=O)c2ccc(Cl)cc2)[nH]c1=O,103% (inactive)
2,CCCCCCNC(=O)Nc1ccc2cc3ccc(NC(=O)NCCCCCC)cc3nc2c1,-5.6% (active)
3,O=C(CCN1CCCC1)c1ccc([N+](=O)[O-])cc1,104% (inactive)
4,CCOC(=O)c1ccc2c(c1)ncn2-c1ccc(NC(=O)Nc2cccc(C)c2)cc1,96.9% (inactive)
5,NS(=O)(=O)c1ccc(CCn2c(SCC(=O)c3ccc(Cl)cc3)nc3ccccc3c2=O)cc1,109% (inactive)
6,CCC(=O)Oc1ccc(/C(=C(\C)c2ccccc2)c2ccc(OCCN3CCCCC3)cc2)cc1,84.3% (inactive)
7,N#C/C(=C\c1c(-c2ccccc2)[nH]c2ccccc12)C(=O)c1ccc(Cl)cc1,-33.2% (active)
8,CC(C)(C)[Si](C)(C)OC1[C@@H](O[Si](C)(C)C(C)(C)C)[C@@H](CNC(=O)NC(=O)CCl)O[C@H]1n1cnc2c(NC(=O)Nc3ccccc3)ncnc21 (stereo not given in full),-82.1% (active)
9,CCCCCCNC(=O)Oc1ccc(/C(=C(\C)c2ccccc2)c2ccc(OCCCN(C)C)cc2)cc1,89.7% (inactive)
10,C/C(=N\NC(=O)CSc1nc2ccccc2c(=O)n1Cc1ccc(S(N)(=O)=O)cc1)c1ccc(F)cc1,115% (inactive)
11,COc1cc(/C=N/NC(=O)c2cnn3c2NC(c2ccccc2)C3)ccc1Oc1ccccc1 (stereo not given),-23.4% (active)
12,COc1ccc(C/C(C)=C(/c2ccc(OCCCN(C)C)cc2)c2ccc(OC(C)=O)cc2)cc1,91.1% (inactive)
13,C=C1C(=O)O[C@H]2[C@H]1CC/C(COC(=O)NCc1c[nH]c3ccc(Cl)cc13)=C\CC[C@@]1(C)O[C@@H]21,-87.2% (active)
14,CCOC(=O)Oc1c(OC)cc(C(=O)c2ccc(OC)c(OC(=O)CCl)c2OC)cc1OC,-18.4% (active)
15,CC/C(=C\c1ccc(OC)cc1)C(=O)c1ccc(OC)cc1,211% (inactive)
16,O=C(NO)c1ccc(-n2nc(-c3ccccc3)c3ccccc32)cc1,1% (active)
17,NS(=O)(=O)c1ccc(CCN2C(=O)c3cc(Cl)c(Cl)cc3C2=O)cc1,109% (inactive)
18,COc1cc(OC)cc(C(=O)C[n+]2cccc3cc[nH]c32)c1,106% (inactive)
19,CCNc1nc2cc(Nc3ccnc4cc(Cl)ccc34)ccc2o1,80.9% (inactive)
20,COc1cc(-c2cc(-c3ccc(N(C)C)cc3)nc(N3CCOCC3)c2C#N)cc(OC)c1OC,87.9% (inactive)

row,SMILES,growth
1,NCCCCCCNc1cc(-c2cccc(OC(F)(F)F)c2)nc2ccc(N3CCCC3)cc12,-82.4% (active)
2,CN1CCC(=C(c2ccccc2)c2ccccc2)C(c2ccccc2)C1 (stereo not given),113% (inactive)
3,O=Cc1cc2ccccc2nc1Oc1ccc(C(F)(F)F)cc1,96.7% (inactive)
4,COc1ccc(/C=C2\Oc3cc(OCCCCCN4CCCCC4)ccc3C2=O)cc1OC,82.8% (inactive)
5,COc1cc(/C(C)=C(\c2ccc(Cl)cc2)c2ccc(OCCN3CCCC3)cc2)ccc1F,63% (inactive)
6,CCCOC(=O)N[C@H]1CCc2cc(OC)c(OC)c(OC)c2-c2ccc(SC)c(=O)cc21,-42.1% (active)
7,COC(=O)/C=C1\S/C(=N\NC(=O)c2cc3ccc2/C=C\c2ccc(cc2)/C=C\3)N(Cc2ccccc2)C1=O,20.3% (inactive)
8,COc1cc(NCCCCCNC(C)(C)C)c2ncccc2c1,81.2% (inactive)
9,COc1cc2nc(-c3ccc(Cl)cc3)cc(OCCCN3CCOCC3)c2cc1OC,77.8% (inactive)
10,COc1cc2nc(-c3ccc(C(F)(F)F)cc3)cc(OCCN3CCCCC3)c2cc1OC,89.7% (inactive)
11,Nc1c(C(=O)Nc2cccc3cnccc23)sc2nc3c(cc12)CN(Cc1ccccc1)CC3,108% (inactive)
12,O=C(Nc1ccc(-c2ccc3c(c2)NC(=O)/C3=C\c2ccc[nH]2)cc1)NC1CC1,107% (inactive)
13,CN1CCN(CCNc2nccc(-c3c(-c4cccc(O)c4)nc4sccn34)n2)S1(=O)=O,81.5% (inactive)
14,COc1ccc2c(c1)oc1c(C)c3c(c(C)c12)C(=O)N(N)C3=O,24.9% (inactive)
15,CC1(C)CC(=O)C2=C(C1)N(c1ccc(F)cc1F)C(N)=C(C#N)C2c1cc(Br)ccc1F (stereo not given),99.7% (inactive)
16,Cc1ccc(-n2c3c(c(-c4ccccc4)c2-c2ccccc2)C2=NCCN2C=N3)cc1,90.5% (inactive)
17,CCOC(=O)c1cc(C(=O)c2cc(OC)cc(OC)c2)n2ccc3ccccc3c12,112% (inactive)
18,Cc1cc(Cl)nc(N(CCNc2ccnc3cc(Cl)ccc23)Cc2ccccn2)n1,3.13% (active)
19,O=C1Nc2cc(-c3ccc(NC(=O)C4CC4)cc3)ccc2/C1=C/c1ccc[nH]1,110% (inactive)
20,C=C1C(=O)O[C@H]2[C@H]1CC/C(CNC(=O)/C=C/c1ccccc1)=C\CC[C@@]1(C)O[C@@H]21,-85.1% (active)
